For 97 compounds, Potency and activity change, negative = inhibition results are on record in PubChem BioAssay AID624418 (National Center for Advancing Translational Sciences (NCATS), 2012).

Among all 410,000 compounds or so, about 530 (0.13%) were called active. Not shown: some 5% with an inconclusive outcome. The call rests on the fitted dose curve; in most records, active means well fitted inhibition curve with a large enough effect; inconclusive means small, poorly fitted or top-dose-only effect, or another doubt; inactive means no such curve, though single readings can be large or run the other way. The list comes from a sample in which actives are over-represented; it also holds similar structures and randomly drawn compounds. Entries that show only a call come without a potency.
Potency means the concentration at half of the fitted maximal effect.

This assay can be described thus: qHTS of GLP-1 Receptor Inverse Agonists: Cytotox Screen.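 Further: loss of luciferase light is scored as toxicity.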 As to conditions: HEK293 cAMP-luciferase reporter cells, luminescence, 24 h; series mostly up to 38.3 µM. An outline of the steps: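 Seeding density was 200 cells/uL; after overnight-length (12 h) culture, 23 nL compounds went on for 24 h at 37 °C. Readout used a luciferase detection reagent, luminescence taken after 12 min at room temperature.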
In general terms: qHTS replaces the single test concentration by a dilution series.
Take `CCCCN1CC(c2nc3ccccc3n2CCCCOc2ccc(C)cc2C)CC1=O` (configuration not stated): the Potency entry was “inactive”. The same measure, in the same setting: then `Cc1ccc2nc(COc3ccccc3NC(=O)Nc3ccc(F)c(Cl)c3)cc(=O)n2c1`, with “inactive”; and `COc1ccccc1-c1cc(C(F)(F)F)nc(S(=O)(=O)CCCC(=O)Nc2ccc(F)cc2F)n1`, with “inactive”; and `Cc1cc(-c2ccc(C)c(S(=O)(=O)N3c4ccccc4CC3C)c2)on1` (configuration not stated), with “inactive”.

Take `CCCCC(CC)CNC(=O)C1CCN(S(=O)(=O)c2cccc3nsnc23)CC1` (configuration not stated): the Potency result was “inactive”. Consider `CCCNC(=O)c1ccc(Cn2c(SCC(N)=O)nc3ccccc3c2=O)cc1`, for which the Potency result was “inactive”. With `COc1ccc(C2NC(=O)N(C)C3=C2C(=O)N(c2ccc(C(=O)O)cc2)C3)cc1` (configuration not stated), the Potency entry was “inactive”. Consider `CCOC(=O)c1[nH]c(C)c(CCC(=O)NCc2ccccc2C)c1C`, for which the Potency entry was “inactive”. On the same count and under the same terms, under `COc1cccc(Cn2c(SCc3ccc(C(=O)N4CCC(C)CC4)cc3)nc3ccncc32)c1` stands “inactive”. On to `O=C(c1cccs1)c1cn(CCOc2ccc(Cl)cc2)c2ccccc12`, for which the Potency result is “inactive”. In the case of `O=C(Nc1cccc(Cl)c1)c1csnn1`, the Potency result was “inactive”. As for `COC(=O)c1c(NC(=O)c2ccc(Cl)c(Cl)c2)sc2c1CCCC2`, the Potency result is “inactive”. In the case of `O=C(CCl)Nc1cccc(CP(=O)(c2ccccc2)c2ccccc2)c1`, the Potency is 3.16 µM (active).

`COc1ccc(NC(=O)CN2CCCN(Cc3ccccc3)S2(=O)=O)cc1`: the Potency result was “inactive”. `COc1ccc(-c2nn(-c3ccccc3)cc2/C=N/Nc2ccccn2)cc1OC`: the Potency was 5.01 µM (active). Turning to `COc1ccc(NC(=O)Cn2c(=O)n(CCC(C)C)c(=O)c3cccnc32)cc1Cl`, the Potency result is “inactive”. Consider `Cc1cc2c(cc1S(=O)(=O)CCC(=O)Nc1ccc(OC(F)(F)F)cc1)OCC(=O)N2`, for which the Potency result was “inactive”. Still for that read-out and setting: under `CCn1cc(C(=O)NCc2ccc(C)cc2)c(=O)c2cc(S(=O)(=O)N3CCc4ccccc4C3)ccc21` stands “inactive”. On the same count and under the same terms, under `Cc1ccc(NC(=O)Cn2c(=O)n(-c3ccccc3)c(=O)c3c4c(sc32)CCCC4)cc1` stands “inactive”. Regarding `CCN(CCCNC(=O)c1cc(Nc2ccc(OC)cc2)nc2ccccc12)c1cccc(C)c1`, the Potency entry is “inactive”. For the compound `Cc1cn(C)c(CC(=O)NCc2ccc(Cl)cc2)c1C(=O)O`, the Potency result was “inactive”.

As to `O=C(c1ccc(C(F)(F)F)cc1)N1CCC(c2nc(-c3ccc(S(=O)(=O)N4CCCC4)cc3)no2)CC1`, the Potency entry is “inactive”. On the same count and under the same terms, then `COc1ccc(C2CC(=O)Nc3c2c(=O)nc2c(C)cccn32)cc1OC` (configuration not stated), with “inactive”; and `Cc1cc(C)cc(NC(=O)CCS(=O)(=O)c2cc3c4c(c2)CCN4C(=O)CC3)c1`, with “inactive”. On the same count and under the same terms, under `COc1ccc(NC(=O)N2CCCn3nc(C)cc32)cc1OC` stands “inactive”; under `CCSc1nnc2c(n1)OC(c1ccc(OCC(=O)O)cc1)Nc1ccccc1-2` (configuration not stated), “inactive”; under `COc1ccc(CC(=O)N2N=C(C)CC2(O)C(F)(F)F)cc1` (configuration not stated), 6.31 µM (active). As to `Fc1ccc(CN2CCc3nc(Nc4ccccc4)ncc3C2)cc1F`, the Potency entry was “inactive”. Take `Cc1nc2c(-c3ccccc3)c(C)nn2c(C)c1CCC(=O)NCCc1ccccc1`: the Potency entry was “inactive”.

With `Cc1cccc(CSc2nc3ccncc3n2CC(=O)N(C)C2CCCCC2)c1`, the Potency entry is “inactive”. Turning to `Cc1cn(C)c(CC(=O)NCc2ccccc2)c1C(=O)O`, the Potency entry was “inactive”. `CCOc1ccc(-c2nonc2NC(=O)c2oc3ccc(CC)cc3c2C)cc1`: the Potency result was “inactive”. With `COc1ccc(Cn2c(C(=O)O)c(CNCCc3cccs3)c3ccc(OC)cc32)cc1`, the Potency entry is “inactive”. On to `O=c1c2ccccc2n(Cc2cccc(Cl)c2)c(=O)n1Cc1ccccc1`, for which the Potency result is “inactive”. Consider `Cc1cc(C)cc(NS(=O)(=O)c2ccc3[nH]cc(C(=O)N4CCCCC4)c(=O)c3c2)c1`, for which the Potency entry is “inactive”. Turning to `CCOc1ccc(C(=O)Nc2ccc3nc4c(c(Nc5ccccc5OC)c3c2)CCCC4)cc1`, the Potency entry is “inactive”.

Regarding `Cc1nn(-c2ccc(N3CCCCC3)nn2)c(C)c1CCC(=O)NCc1ccc(F)cc1`, the Potency result was “inactive”. With `Fc1ccc(-c2ccc(NCCN3CCOCC3)nn2)cc1`, the Potency was 10 µM (active). Consider `Cc1ccc2oc3c(c(=O)c2c1)C(c1ccc([N+](=O)[O-])cc1)N(CCCN1CCOCC1)C3=O` (configuration not stated), for which the Potency result was “inactive”. On to `COc1cc(C2c3c(oc4ccccc4c3=O)C(=O)N2c2nc(C)c(C)s2)ccc1O` (configuration not stated), for which the Potency result was “inactive”. Take `O=C(CNCc1ccc(Cl)cc1)Nc1cccc(C(=O)O)c1`: the Potency result was “inactive”.

`CN(Cc1ccccc1)C(=O)CCS(=O)(=O)c1cc(Br)cc2c1N(C(=O)C1CC1)CC2`: the Potency entry was “inactive”. Regarding `CC(=O)N1CCc2cc(S(=O)(=O)NC(Cc3ccccc3)C(=O)NCc3ccc(C)cc3)ccc21` (configuration not stated), the Potency result is “inactive”. Same read-out and setting: under `Clc1cccc(-n2ncc3c(NCCc4ccccc4)ncnc32)c1` stands “inactive”. Consider `CCOc1ccc(NC(=O)C2CCN(S(=O)(=O)c3cc(-c4noc(C)n4)ccc3C)CC2)cc1`, for which the Potency entry is “inactive”.

As for `CCOc1ccc(N2CC(c3nc4ccccc4n3CCOc3ccc(OC)cc3)CC2=O)cc1` (configuration not stated), the Potency entry is “inactive”. As to `Cc1cccc(NC(=O)N2CCN(C)c3ncccc32)c1C`, the Potency result is “inactive”. Take `Oc1ccc2ccccc2c1N=Nc1nccs1`: the Potency is 4.47 µM (active). Take `CCOC(=O)Cn1c(=O)n(C2CCCCC2)c2nc(-c3cccc(OC)c3)nc(C(N)=O)c21`: the Potency entry was “inactive”. In the case of `Cc1ccc(-n2c(=O)c3cccnc3n2CC(=O)Nc2ccccc2C(F)(F)F)cc1C`, the Potency result is “inactive”.

Consider `O=c1[nH]c2cc(Br)ccc2n2cccc12`, for which the Potency entry is “inactive”. On the same count and under the same terms, then `CCCCOC(=O)/C(C#N)=C/c1ccc(-c2cccc(C(F)(F)F)c2)o1`, with “inactive”; and `COc1ccc2c(c1)c(N1CCCC1=O)c(C(=O)Nc1ccccc1C(F)(F)F)n2C`, with “inactive”. Still for that read-out and setting: then `CCCC1CCC(=NNC(=S)NCCc2ccccc2)CC1` (configuration not stated), with 4.47 µM (active); and `CCOc1ccc(N(Cc2ccccc2)C(=O)c2nc(S(C)(=O)=O)ncc2Cl)cc1`, with 7.94 µM (active). Consider `CC(C)(C)C1CCc2c(sc(NC(=O)c3ccccc3F)c2C(=O)N2CCCCC2)C1` (configuration not stated), for which the Potency entry was “inactive”. As for `O=C(NCc1ccccc1Cl)c1cccn1-c1nnc(N2CCCCC2)s1`, the Potency result is “inactive”. `COc1cc(/C=C/C(=O)N2CCc3ccccc3C2)cc(OC)c1OC`: the Potency result was “inactive”. With `CNc1ccc(-c2nc(-c3ccco3)no2)cc1[N+](=O)[O-]`, the Potency result is “inactive”. Take `COc1ccccc1CNc1nc2ccc(Cl)cc2n2cnnc12`: the Potency result was “inactive”. Regarding `O=C(CSc1cn(CC(=O)N2CCOCC2)c2ccccc12)Nc1ccccc1`, the Potency entry was “inactive”. For the compound `CCOc1ccc(C(NC(=O)c2cc(OC)c(OC)c(OC)c2)c2cc(Cl)c3cccnc3c2O)cc1` (configuration not stated), the Potency entry was “inactive”. On the same count and under the same terms, under `O=C(CCOc1ccccc1)N(Cc1cccnc1)c1nc2ccc(Cl)cc2s1` stands “inactive”; under `CCN(CC)S(=O)(=O)c1ccc(C(=O)N=c2sc3cccc(OC)c3n2C)cc1`, “inactive”; under `Cc1ccc(CNC(=O)CCc2c(C)nc3c(c(C)nn3-c3ccccc3)c2C)cc1`, “inactive”. As to `CSc1oc(-c2cccs2)nc1S(=O)(=O)c1ccc(Br)cc1`, the Potency result is “inactive”.

`CCCN(C(=O)Cn1cc(S(=O)(=O)N2CCN(c3ccccc3F)CC2)c2ccccc2c1=O)c1cccc(C)c1`: the Potency entry is “inactive”. Consider `COc1cccc(-c2nc(S(=O)(=O)c3ccc(C)cc3)c(NCc3ccccc3)o2)c1`, for which the Potency entry is “inactive”.

For the compound `CCc1ccc(NC(=O)CSc2nc3c([nH]c4ccccc43)c(=O)n2-c2cccc(OC)c2)cc1`, the Potency result is “inactive”.

For `CCCCNC(=S)N/N=C1\CCCCc2ccccc21`, the Potency result was “inactive”. The same measure, in the same setting: then `COc1cc(/C=C2/SC(=S)N(Cc3ccccc3)C2=O)cc(OC)c1O`, with 10 µM (active); and `CCc1ccc(NC(=O)c2cc(S(=O)(=O)N3CCCC(C)C3)cn2C)cc1` (configuration not stated), with “inactive”.

Turning to `Cc1cc2c(cc3c(SCc4cccc(Cl)c4)nnc(C)n32)o1`, the Potency entry is “inactive”. Regarding `CCOC(=O)c1ccc(NC(=O)c2ncn(-c3ccccc3)n2)cc1`, the Potency result was “inactive”.

Consider `CC(=O)c1ccc(N2CCN(C3C(=O)c4ccccc4N3C(C)=O)CC2)cc1` (configuration not stated), for which the Potency entry was “inactive”. Turning to `O=C(NCCc1ccc(Cl)cc1)c1ccc2c(c1)N(Cc1ccc(F)cc1)C(=O)CS2`, the Potency entry was “inactive”. As for `CC1(C(=O)N/N=C/c2cc3c(cc2Br)OCO3)CC1(Br)Br` (configuration not stated), the Potency entry was “inactive”.

`COc1cccc(NC(=S)NC(=O)c2c(Cl)c(C)nn2C)c1`: the Potency result was “inactive”. For `CCn1cc(C(=O)OCC(=O)Nc2cc(C)cc(C)c2)c(=O)c2ccc(C)nc21`, the Potency result is “inactive”.

Regarding `COc1ccc(NC(=O)CCCc2nnc3n(CCC(C)C)c(=O)c4sccc4n23)c(OC)c1`, the Potency entry was “inactive”. On the same count and under the same terms, under `COc1ccc(C(=O)CSc2c(C(C)C)cnc3c2c(=O)n(C)c(=O)n3C)cc1` stands “inactive”; under `CCOc1ccc(NC(=O)CSc2c3c(nc4ccccc24)CCCC3)cc1`, “inactive”.

In the case of `CCOc1cc(C(=O)NCCc2csc3nc(-c4ccc(C)cc4)nn23)cc(OCC)c1OCC`, the Potency result was “inactive”. For `Cc1ccc(OC(=O)CSc2nnc(-c3cccs3)o2)cc1`, the Potency result was “inactive”.

Turning to `CCNC(=O)CC1C(=O)N(c2ccc(F)cc2)C(=O)N1Cc1ccc(C)cc1` (configuration not stated), the Potency result was “inactive”. With `O=C(NC1CCN(Cc2ccccc2)CC1)c1ccc(Cn2c(=O)c3ccccc3n(Cc3cccc(F)c3)c2=O)cc1`, the Potency entry was “inactive”. With `COc1ccc(CNc2nc(-c3ccccc3)nn2C(=O)c2ccccc2OC)cc1`, the Potency result is “inactive”. On to `CCOc1ccc(CCNC(=O)CN(c2ccc(C)cc2)S(=O)(=O)N(C)C)cc1OCC`, for which the Potency result was “inactive”. On the same count and under the same terms, then `COc1ccccc1NC(=O)c1cc(C2CC2)nc2c1c(C)nn2-c1ccc(C)cc1`, with “inactive”; and `CC(C)CC(=O)NCC(c1ccc2c(c1)OCO2)N1CCN(c2ccc(F)cc2)CC1` (configuration not stated), with “inactive”; and `COc1ccc(N(CC(=O)NCCc2ccc(Cl)cc2)S(=O)(=O)c2c(C)nn(C)c2C)cc1`, with “inactive”. Take `CCN(CC(=O)Nc1ccc(Cl)c(S(=O)(=O)N(C)C)c1)Cc1nc2ccccc2c(=O)[nH]1`: the activity change, negative = inhibition was 0.695% [at 0.307 µM] (inactive).

For `Cc1ccc(-c2noc(CSc3nnc(-c4ccc(Cl)cc4)n3C)n2)cc1`, the Potency entry is “inactive”. On to `Cc1ccc2oc(=O)c3cnn(CC(=O)NCc4ccccc4Cl)c3c2c1`, for which the Potency result is “inactive”. On to `CC(=O)N1c2ccccc2CC1C(=O)N1CCN(c2ccc(F)cc2)CC1` (configuration not stated), for which the Potency result is “inactive”.

`COc1ccc(NC(=O)C(c2ccccc2)N2Cc3ccccc3C2=O)cc1` (configuration not stated): the Potency result was “inactive”. As to `COC(=O)CN1C(=O)CSc2ccc(S(=O)(=O)Nc3cc(C)ccc3C)cc21`, the Potency entry was “inactive”.
